From PubChem BioAssay AID2551 (National Center for Advancing Translational Sciences (NCATS), 2010)
The campaign covered roughly 310,000 compounds. About 17,000 (5.5%) were called active. Another 11% or so got no clear call; they are omitted. Calls follow the shape of the dose curve; as a rule, active = well fitted inhibition curve with a large enough effect; inconclusive = small, poorly fitted or top-dose-only effect, or effect the other way; inactive = no such curve, though single readings can be large or run the other way. What follows is part of a selection rich in actives, with near analogues and random picks from the rest.

target: Nuclear receptor ROR-gamma (Mus musculus) (UniProt P51450); assay: qHTS for inhibitors of ROR gamma transcriptional activity; settings: Drosophila S2 Gal4-RORgamma UAS-luciferase reporter, 20 h; series mostly up to 53.6 µM; activity change, negative = inhibition: at the top concentration; also: nearly all actives have a fitted effect of over 60% in size
Sequence (P51450 whole entry, looked up, the tested form may be a part): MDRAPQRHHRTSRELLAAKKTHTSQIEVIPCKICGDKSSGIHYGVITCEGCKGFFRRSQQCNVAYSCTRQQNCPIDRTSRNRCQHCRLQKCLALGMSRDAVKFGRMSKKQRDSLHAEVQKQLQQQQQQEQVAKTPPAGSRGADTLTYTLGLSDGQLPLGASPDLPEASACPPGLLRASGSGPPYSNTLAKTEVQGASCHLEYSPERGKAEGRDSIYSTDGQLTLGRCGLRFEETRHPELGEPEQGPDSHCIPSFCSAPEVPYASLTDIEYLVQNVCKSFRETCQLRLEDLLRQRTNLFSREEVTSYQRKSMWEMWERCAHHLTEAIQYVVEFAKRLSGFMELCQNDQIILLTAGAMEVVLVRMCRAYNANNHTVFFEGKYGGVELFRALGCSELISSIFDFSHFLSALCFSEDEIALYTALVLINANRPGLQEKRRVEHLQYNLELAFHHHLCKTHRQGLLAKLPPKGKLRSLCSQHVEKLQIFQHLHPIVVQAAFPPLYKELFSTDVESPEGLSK
Excerpt: NIH Molecular Libraries Probe Production Network [MLPCN] NIH Chemical Genomics Center [NCGC] MLPCN Grant: R03 DA026211-01 Assay Provider: Dan Littman, New York University Assay Overview: The retinoic acid-related orphan receptor (ROR) gamma is a transcription factor that has a central role in the differentiation of Th17 cells, a subset of T helper cells that secrete the inflammatory cytokines IL-17, IL-17F, and IL-22. Th17 cells have been implicated in graft versus host disease, autoimmune disease and asthma. ROR gamma is induced in naive T helper cells in the presence of TGF-beta combined with IL-6, IL-21, or IL-23, and thereafter directs the expression of the Th17 lineage cytokines. To study the mechanism of action of ROR gamma, an insect cell-based assay was screened. This Drosophila Schneider cell line was stably transfected with two vectors: a gene expressing a fusion of the Gal4 DNA binding domain and ROR gamma transactivation domain under the control of the metallothionine promoter and a Photinus luciferase reporter regulated by the Gal4 binding site enhancer, UAS. […] Small molecule inhibitors of ROR gamma activity are detected by a decrease in luciferase reporter activity.
Assay Protocol Summary: For screening, 600 cells in 4 uL/well were dispensed into white solid 1536-well plates (Grenier) using a solenoid-based dispenser. Following transfer of 23 nL compound or DMSO vehicle by a pin tool, the plates were incubated 1 hr at ambient temperature, and 1 uL/well copper sulfate (700 uM final concentration) was added. The plates were centrifuged 15 s at 1000 RPM and incubated 20 hr at ambient temperature. After addition of 1.5 uL Photinus luciferase detection reagent, the plates were incubated 10 min at ambient temperature and then read by an ViewLux (Perkin Elmer) to detect luminescence. Keywords: NIH Roadmap, MLPCN, MLI, MLSMR, qHTS, NCGC, qHTS, nuclear hormone receptor, retinoic acid-related orphan receptor, ROR gamma
% is scaled to controls: 0 for no effect and ±100 for the full control effect; potency is read from the fitted curve at half-maximal effect.

Activity change, negative = inhibition, inactive:
COc1ccc(/C=C(/NC(=O)c2ccc(C)cc2)c2nc3ccccc3[nH]2)cc1OC 16.7%
COc1cc(/C=C(\C#N)c2nc3ccccc3[nH]2)ccc1O 15.4%
O=c1c(-c2ccccc2)coc2cc(O)ccc12 28.4%
COc1cccc(NC(=O)CC2C(=O)NCCN2C(=S)Nc2ccc(F)cc2)c1 (stereo unspecified) 29.9%
CC1(C)Cc2c(cnn2-c2cccc(F)c2)C(NC(=O)c2cc[n+]([O-])cc2)C1 (stereo unspecified) 18.2%
Cc1c(C(=O)N2CCCC2)c(S(=O)(=O)NCC(C)c2ccccc2)c(C)n1C (stereo unspecified) 4.91%
CCN(CC)CCCNC(=O)COc1ccc2oc3c(c2c1)CCCC3 6.93%
COc1ccc(-c2cc(C(=O)NCCCN3CCOCC3)no2)cc1 -20.5%
COc1ccc(CCNC(=O)c2nnc(CS(=O)(=O)c3ccccc3)o2)cc1OC -8.42%
CCOC(=O)C1=C(C)NC(=S)NC1c1cccs1 (stereo unspecified) -23.4% [at 10 µM]
Cc1cccc(NC(=O)C2CCCN(C(=O)NCc3ccccc3)C2)c1C (stereo unspecified) -0.477%
CN(C)c1ccc(CNC(=O)CN2C(=O)COc3ccc(S(=O)(=O)N4CCCC4)cc32)cc1 -0.822%
COc1ccc2c(Cl)c(C(=O)NCc3ccco3)sc2c1 3.73%
CCOCC(=O)Nc1cc(OC)c(Cl)cc1OC -14.6%
COc1ccc(NC(=O)CCC(=O)Nc2cc(OC)c(NC(=O)c3ccco3)cc2OC)c(OC)c1 7.54%
COC(=O)c1cc(Cl)c(NC(=O)c2ccco2)cc1OC 37.3%
CCOc1cc(NC(=S)NCCCN(C)C)c(OCC)cc1NC(=O)C1CC1 -16.6%
O=C(Nc1ccc(NC(=O)c2ccco2)c(Cl)c1)c1cccc([N+](=O)[O-])c1 -37.6%
COc1ccc(CC(=O)Nc2ccccc2NC(=O)c2ccco2)cc1OC -0.827%
CCOc1cc(NC(=O)c2ccco2)c(OCC)cc1NC(=O)COc1ccccc1 -43.1%
CCc1nn(CCCC(=O)Nc2ccc(C)c(C)c2)c(=O)c2cc3occc3n12 20.9%
O=C(O)c1cc(S(=O)(=O)NC2CCCc3ccccc32)ccc1O (stereo unspecified) 7.08%
CC(C(=O)NCCc1ccc(S(N)(=O)=O)cc1)N1C(=O)CC(C)(C)Sc2ccccc21 (stereo unspecified) -2.79%
CNC(=O)N1c2ccccc2C=Cc2ccccc21 -3.21%
Clc1nc(NC2CCCC2)nc(N2CCOCC2)n1 39.7%
COc1cccc(N(CC(=O)NC2CCCC2)C(=O)Cn2nnc(-c3ccc(C)o3)n2)c1 3.81%
S=c1[nH]nc(-c2cccs2)n1/N=C/c1cn(-c2ccccc2)nc1-c1ccc(Cl)cc1 -41.1%
c1ccc(-c2cc(-c3nnc4sc(-c5ccccn5)nn34)[nH]n2)cc1 6.02%
CCN(CC)S(=O)(=O)c1cccc(-c2n[nH]c(=S)n2/N=C/c2ccc(C(=O)OC)cc2)c1 -44.9%
Brc1ccc(/C=N/N2CCN(C3c4ccccc4-c4ccccc43)CC2)s1 -12.9%
S=c1[nH]nc(-c2ccncc2)n1/N=C/c1ccccc1Cl -23.7%
Cc1occc1C(=O)Nc1nnc(C2CCCCC2)s1 0% [at 10 µM]
Cc1ccc(-c2n[nH]c(=S)n2/N=C/c2cc3c(cc2[N+](=O)[O-])OCO3)cc1 -28%
CCCOc1ccc(Cc2c(O)nc(N)[nH]c2=O)cc1C 1.22%
CC1(C)Cc2ccccc2-c2nc(CN3CCOCC3)[nH]c(=O)c21 -5.08%
O=C(Nn1cnc2ccccc2c1=O)c1ccccc1 12.3%
O=C(CCSc1ccccc1)NCCSc1ccccn1 24.1%
CCOc1ccc2[nH]c(C(=O)N/N=C/c3cccc(OC)c3OC)cc2c1 -15.4%
COc1cccc(CSc2nc3nc(C)cc(C)n3n2)c1 1.6%
Cc1ccccc1NC(=S)N(CCCN1CCOCC1)Cc1cccs1 -24.3%
CC(=O)Nc1ccc(S(=O)(=O)NC2Cc3ccccc3C2)cc1 38.5%
COc1ccc2[nH]c3nc(SCC(=O)NC4CC4)nnc3c2c1 -8.92%
CN(C)CCSc1nc(N)c2c3c(sc2n1)COC(C)(C)C3 -36.3%
CCOC(=O)c1sc(=NC(=O)c2ccc(Br)cc2)n(C)c1C -15.2%
CC1=C/C(=N\S(=O)(=O)c2ccccc2)C(C(C)C)=CC1=O -9.35%
O=C(Nc1ccccc1)C1CC(=O)n2c(nc3ccccc32)N1 (stereo unspecified) -22%
CN(CC1CCCO1)S(=O)(=O)c1ccc(C(=O)Nc2ccc(F)cc2)cc1 (stereo unspecified) 17.2%
COc1ccc2nc(SCC(=O)Nc3c(C)cc(C)cc3C)[nH]c2c1 19.9%
Cc1nnc(NC(=O)CCCOc2ccccc2)s1 12.3%
Cn1c(=O)n(C)c2cc(C(=O)Nc3ccc(Br)cc3)ccc21 -36.7%
COc1ccc(CCNC(=O)NS(=O)(=O)c2ccc(C)cc2)cc1OC -25.4%
CC(C)C(NC(=O)c1ccc(Cl)cc1)C(=O)O (stereo unspecified) 5.86%
CC(=O)c1ccc(N2CCN(C(=O)CCNC(=O)Cn3ccc4ccccc4c3=O)CC2)cc1 -9.01%
O=C(COC(=O)c1ccc(F)cc1)Nc1nc2ccc([N+](=O)[O-])cc2s1 -1.04%
COc1ccc(OC)c(S(=O)(=O)n2c([N+](=O)[O-])cnc2C)c1 -5.1%
Cc1nccn1CC(=O)N/N=C/c1ccc(O)c(O)c1 -18%
COC(=O)c1cc(CNC(=O)CC(C)c2ccccc2)ccc1OC (stereo unspecified) 10.8%
CC(C)(C)c1ccc(C(=O)N2CCC(C(=O)N3CCCCC3)CC2)cc1 17.5%
CC1(C)c2[nH]c3ccccc3c2C[C@H]2C(=O)N(N)CC(=O)N21 6.7%
Cc1cc(Cl)ccc1OCCCC(=O)NCc1ccccn1 16.2%
C=CCNc1nc(N)c([N+](=O)[O-])c(NC2CCCCC2)n1 17.4%
C=C1CCN(C(CC(C)C)C(=O)N2CCOCC2)S(=O)(=O)c2ccccc21 (stereo unspecified) 7.59%
O=C(CN1C(=O)C2C3C=CC(C3)C2C1=O)Nc1nc(-c2ccccn2)cs1 (stereo unspecified) -0.0112%
CC(CC(=O)N1CCN(c2ccccc2)CC1)S(=O)(=O)c1ccc2c(c1)NC(=O)CS2 (stereo unspecified) 26.3%
COc1ccc2c(c1)N(C)/C(=C1/SC(=S)N(NC(C)=O)C1=O)S2 4.75%
COC(=O)c1ccc(C(=O)NC2CC(C)(C)Cc3c2cnn3-c2ccc(F)cc2)nc1 (stereo unspecified) 27.3%
NC(=O)c1c(NC(=O)CSc2nc(N)cc(=O)[nH]2)sc2c1CCCC2 11.5%
CSCCC(NS(=O)(=O)c1ccc(C)cc1)C(=O)NCCc1c[nH]c2ccccc12 (stereo unspecified) -0.592%
CC1CCCN(CCCNC(=O)CN2C(=O)COc3ccc(S(=O)(=O)N4CCOCC4)cc32)C1 (stereo unspecified) -12.2%
Cc1cc(C)n(CCNS(=O)(=O)c2ccc(Cl)cc2)n1 12.2%
CCC(=O)c1cn(CCOc2ccccc2OC)c2ccccc12 -12.4% [at 1.91 µM]
CC(=O)c1ccc(S(=O)(=O)N(C)CCCC(=O)N(C)Cc2ccccc2F)cc1 28.3%
CCOc1ccc(OCCSc2nc3ccccc3n2CC(=O)O)cc1 -12.8%
CCc1ccc(CN(C)C(=O)C2CCC(=O)N(Cc3cccc(OC)c3)C2)nc1 (stereo unspecified) -27.6%
Cc1ccc(-c2csc(NC(=O)Cc3cccs3)n2)cc1C 5.64%
Cc1nnc(SCC(=O)N2CCN(c3ccccc3)CC2)n1-c1ccccc1 18.7%
Cc1nn(C)c(Cl)c1CN1CCC(Oc2ccc(C(=O)N3CCCC3)cc2)CC1 -28%
COc1ccc(NC(=O)COC(=O)Cn2c(C)nc3ccccc32)cc1OC 16.5%
COc1ccc(-n2ncc3c2CC(C)(C)CC3NC(=O)CCc2c(C)nn(C)c2C)cc1 (stereo unspecified) 17.1%
CCc1ccc(NC(=O)Cn2nnc(C(=O)NCc3ccc4c(c3)OCO4)c2N)cc1 -14.2%
Cc1cc(OCC(=O)Nc2c(C)n(C)n(-c3ccccc3)c2=O)ccc1[N+](=O)[O-] 16.1%
Cc1ccc(S(=O)(=O)N(CC(=O)Nc2cccnc2)c2ccc(Br)cc2)cc1 44.3%
COc1ccc(CN2CCNC(=O)C2CC(=O)NCc2cn[nH]c2-c2ccccc2)c(F)c1 (stereo unspecified) 14.9%
COc1cccc(NC(=O)C2C(c3ccccc3)C2(Cl)Cl)c1 (stereo unspecified) 27.3%

Potency, active:
CC1(C)Cc2ccccc2-c2[nH]c(=S)[nH]c(=O)c21 17.8 µM
CCn1ccnc1CN1CCCC(C(=O)c2ccc3c4c(cccc24)CC3)C1 (stereo unspecified) 1.26 µM
N#CC1=C(SCc2ccc(C#N)cc2)N=C(N)C(c2nc(-c3ccccc3)cs2)C12CCCCC2 (stereo unspecified) 11.2 µM
CCOc1ccccc1NC(=S)N1CCN(c2cccc(C)c2C)CC1 6.31 µM
COc1ccc(C)cc1Nc1n[n+](-c2ccccc2)c(-c2cccc(Cl)c2Cl)s1 6.31 µM
CCC(=O)NC(=S)Nc1ccc(NC(=O)c2ccco2)c(Cl)c1 2.51 µM
O=c1c2cc(Br)ccc2nc(-c2cccc(Cl)c2)n1O 12.6 µM
CC(C)c1ccc(NC(=S)NC2CC3C=CC2C3)cc1 (stereo unspecified) 3.55 µM
COc1ccc(C(=O)NNC(=S)NC(=O)c2ccccc2)cc1 4.47 µM
Cc1nc2ccccc2nc1N/N=C/c1ccc(O)cc1O 11.2 µM
O=c1c2ccccc2ncn1/N=C/c1ccccc1 10 µM
Cc1ccc(C)c(NC(=S)NNC(=O)c2csc(C)c2)c1 3.55 µM
COc1ccc2nc(Nc3nc(-c4cc5ccccc5oc4=O)cs3)sc2c1 7.08 µM
CCCCn1c(=S)[nH]c2ncccc2c1=O 2 µM
CC1=NN(C(=O)CCc2ccccc2O)C(O)(C(F)(F)F)C1 (stereo unspecified) 8.91 µM
O=C(N/N=C/C=C/c1ccco1)c1cccs1 5.01 µM
Cc1ccc(Cl)cc1NC(=S)N(CCN(C)C)Cc1cccs1 11.2 µM
CC(=O)NC(=S)NNC(=O)c1ccc(Br)cc1 12.6 µM
Cc1cc(C)nc(S/C=C/C(=O)c2ccccc2)n1 6.31 µM
CN(CCOc1ccccc1)Cc1nc2cc(Cl)ccc2c(=O)[nH]1 4.47 µM
Cc1ccc(OCc2n[nH]c(=S)n2-c2ccccc2)cc1 0.708 µM
CC(C)(C)Nc1c(-c2cccs2)nc2ccccn12 6.31 µM
